The text below walks through data of PubChem BioAssay.

The test system of assay [1] is XIP peptide (Xip251-270) binding. As to the kind of experiment: XIP fragment 251-270 binding compounds – biochemical, small-molecule microarray, fluorescence 635/667 nm, 0.1 µg/mL protein, primary screen (AID 1182). The note with it: fluorescent protein binding, 635 nm, higher = more signal, called active from +8 up or from −8 down.
The test system of another assay is XIP peptide (Xip251-270). As to the kind of experiment: compounds binding XIP fragment 251-270 – biochemical, small-molecule microarray, fluorescence 635/667 nm, 0.5 µg/mL protein, primary screen (AID 1183). The note with it: fluorescence 635 nm, higher = more signal.
Assay [2] in a line: blood-stage malaria parasite viability loss – strain 3D7, DAPI fluorescence, 100 nL, primary screen (AID 1184).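 Note: parasites grown inside human red blood cells in medium with human serum.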 The note with it: P. falciparum 3D7 growth, 3 d, higher = more signal.
The target of assay [3] is Homeobox protein Hox-A13 (Mus musculus) (UniProt Q62424). In words: disruptors of Hoxa13 oligonucleotide interaction – biochemical, fluorescence polarization, labeled oligonucleotide, primary screen (AID 1185). The note with it: Hoxa13:DNA binding, 15 min, higher = more signal, called active from +8 up or from −8 down. For orientation: In fluorescence polarisation assays a small probe gives low polarisation when free and higher when bound to something large.
Homeobox protein Hox-A13 (Mus musculus), sequence (Q62424 whole entry, looked up): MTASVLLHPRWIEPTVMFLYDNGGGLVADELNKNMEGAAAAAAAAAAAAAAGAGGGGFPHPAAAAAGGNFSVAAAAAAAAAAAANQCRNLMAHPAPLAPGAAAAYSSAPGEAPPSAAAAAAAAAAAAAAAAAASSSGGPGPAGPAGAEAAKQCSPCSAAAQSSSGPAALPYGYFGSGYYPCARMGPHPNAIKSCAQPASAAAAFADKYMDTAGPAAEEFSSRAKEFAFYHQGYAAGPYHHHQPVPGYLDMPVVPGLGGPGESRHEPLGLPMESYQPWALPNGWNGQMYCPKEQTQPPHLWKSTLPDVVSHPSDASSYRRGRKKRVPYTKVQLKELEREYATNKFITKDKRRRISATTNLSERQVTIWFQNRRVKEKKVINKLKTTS

Assay [4] is described as follows: blockers of DNA damage checkpoint Chk1 activation – imaging, HeLa, hydroxyurea, phospho-Chk1 antibody, percent positive cells, primary screen (AID 1186). The note with it: hydroxyurea-induced phospho-Chk1 immunofluorescence imaging, higher = more signal.
Assay [5] is described as follows: blockers of DNA damage checkpoint Chk1 activation – imaging, HeLa, hydroxyurea, phospho-Chk1 nuclear intensity, primary screen (AID 1187). The note with it: hydroxyurea-induced phospho-Chk1 immunofluorescence imaging, higher = more signal.

The source made the active and inactive calls. Unless noted, the rule behind the calls is not given here.

As to `CCOC(=O)C1=CCC(c2ccccc2)N(S(=O)(=O)c2ccc([N+](=O)[O-])cc2)C1` (stereo unspecified), the results for the composite z-score (in assay [1]; in the assay with XIP peptide (Xip251-270)) were 0.0444 (inactive) and -0.165, respectively. Also, the z-score in assay [2] was -0.198; in assay [3], -1.91 (inactive); in assay [4], 0.268 (inactive); in assay [5], -0.0449 (inactive).

As for `CCCCC(=C=CC[C@H](O)c1ccc(OCCO)cc1)C[C@H](O)COCc1ccccc1`, the composite z-score is 0.9 (inactive) in assay [1] and 0.1 with XIP peptide (Xip251-270). Also, the z-score in assay [2] is -1.44; in assay [3], -4.21 (inactive); in assay [4], -0.122 (inactive); in assay [5], -0.0784 (inactive).

On to `C=C[C@H](C)[C@H](OC(=O)Nc1ccc(OC)cc1)c1ccc(OCCO)cc1`, for which the values for the composite z-score (in assay [1]; in the assay on XIP peptide (Xip251-270)) were 0.526 (inactive) and -0.0503, respectively. For the same compound, the z-score in assay [2] was -1.15; in assay [3], -4.59 (inactive); in assay [4], -0.806 (inactive); in assay [5], -0.261 (inactive).

For `COc1ccc([Si](C)(C)[C@H]2[C@H](CCO)O[C@@]3(C(=O)N(Cc4ccc(N5C(=O)c6ccccc6Oc6ccccc65)cc4)c4ccccc43)[C@@H]2C)cc1`, the composite z-score in assay [1] was -0.136 (inactive); in the assay with XIP peptide (Xip251-270) it was 0.0004. Besides, the z-score in assay [2] was -1.67; in assay [3], -1.05 (inactive); in assay [4], -0.557 (inactive); in assay [5], -0.583 (inactive).

On to `C=C(/C(=C/C[C@@H](OC(C)=O)c1ccc(OCCO)cc1)c1cc(C(=O)OC)ccc1OC)C(C)C`, for which the composite z-score in assay [1] was 0.96 (inactive); in the assay with XIP peptide (Xip251-270), 0.819. The z-score in assay [2] is -3; in assay [3], -4.3 (inactive); in assay [4], 0.38 (inactive); in assay [5] it was 0.578 (inactive).

For `CN1C(=O)C2C(C1=O)C1C=C(CCCO)C2C(c2cccs2)N1Cc1cc2c(cc1Br)OCO2` (stereo unspecified), the composite z-score was 0.0841 (inactive) in assay [1] and 0.757 in the assay on XIP peptide (Xip251-270). The z-score in assay [2] was -0.654; in assay [3], -8.9 (active); in assay [4], 0.214 (inactive); in assay [5] it was 0.228 (inactive).

On to `C=C(COC)C(=O)CC[C@@H](OC(=O)c1cccnc1)c1ccccc1OCCO`, for which the composite z-score was -0.288 (inactive) in assay [1] and -0.576 with XIP peptide (Xip251-270). Also, the z-score was -3.07 in assay [2], -4.3 (inactive) in assay [3], 0.329 (inactive) in assay [4] and 0.162 (inactive) in assay [5].

In the case of `COCCOC(=O)N1C(=O)[C@@]2(c3cc(C#CCC(C(=O)OC)C(=O)OC)ccc31)[C@H](C(=O)NC[C@H](O)c1ccccc1)[C@H]1C(=O)O[C@H](c3ccccc3)[C@H](c3ccccc3)N1[C@@H]2c1ccc(OCCO)cc1`, the composite z-score in assay [1] was 3.06 (inactive); with XIP peptide (Xip251-270), 0.64. The z-score in assay [2] is -2.28; in assay [3] it was -0.301 (inactive); in assay [4] it was 0.0558 (inactive); in assay [5], 0.176 (inactive).

Consider `C=C(CCCC)C(=O)CC[C@H](OC(=O)c1ccccc1-c1ccccc1C(=O)O)c1ccccc1OCCO`, for which the composite z-score is 0.267 (inactive) in assay [1] and 0.0422 with XIP peptide (Xip251-270). Moreover, the z-score in assay [2] is -2.61; in assay [3], -5.63 (inactive); in assay [4], -0.309 (inactive); in assay [5], -0.102 (inactive).

As to `O=C1C2C=CC(C(O)c3ccc(I)cc3)N(Nc3ccccc3)C2C(=O)N1c1ccccc1` (stereo unspecified), the composite z-score in assay [1] is 0.393 (inactive); with XIP peptide (Xip251-270) it was 0.702. Moreover, the z-score is 0.83 in assay [2], -2.67 (inactive) in assay [3], -0.007 (inactive) in assay [4] and -1.05 (inactive) in assay [5].

In the case of `CC1CC/C=C\[C@H]2OC34C=CCN(CCN5CCOCC5)C(=O)[C@H]3N(C(C)CO)C(=O)[C@@H]4C2C(=O)O1` (stereo partly specified), the composite z-score in assay [1] was -0.153 (inactive); in the assay on XIP peptide (Xip251-270), 0.371. Moreover, the z-score was -0.359 in assay [2], -5.12 (inactive) in assay [3], 0.16 (inactive) in assay [4] and 0.219 (inactive) in assay [5].

As to `CN(C)CCCCNC(=O)[C@H]1C[C@H]2C(=O)N[C@@H](CCCC[N+](C)(C)C)C(=O)N2[C@H]1c1ccc(O)cc1`, the composite z-score is -0.0941 (inactive) in assay [1] and 0.674 in the assay on XIP peptide (Xip251-270). Moreover, the z-score in assay [2] was -0.449; in assay [3], -3.64 (inactive); in assay [4], -1.31 (inactive); in assay [5], -0.989 (inactive).

As to `COc1ccc([Si](C)(C)[C@H]2[C@H](CCO)O[C@@]3(C(=O)N(Cc4ccccc4)c4ccc(N5CCOC5=O)cc43)[C@@H]2C)cc1`, the values for the composite z-score (in assay [1]; with XIP peptide (Xip251-270)) were 0.16 (inactive) and 0.52, respectively. In addition, the z-score in assay [2] was -1.75; in assay [3], -3.27 (inactive); in assay [4], -0.796 (inactive); in assay [5], -0.721 (inactive).

As for `COC(=O)[C@@]1(Cc2ccccc2)[C@H]2c3cc(C(=O)N4CCCC4)n(CCSCCO)c3C[C@H]2CN1C(=O)c1ccccc1`, the results for the composite z-score (in assay [1]; with XIP peptide (Xip251-270)) were 0.343 (inactive) and 0.752, respectively. The z-score in assay [2] is -1.7; in assay [3], -5.06 (inactive); in assay [4], 1.45 (inactive); in assay [5] it was 0.501 (inactive).

As for `Cc1ccccc1C(O)C1C=CC2C(=O)N(c3ccccc3)C(=O)C2N1Nc1ccc([N+](=O)[O-])cc1` (stereo unspecified), the composite z-score in assay [1] was 1.61 (inactive); in the assay with XIP peptide (Xip251-270) it was 0.618. For the same compound, the z-score is -0.42 in assay [2], -3.91 (inactive) in assay [3], -0.0666 (inactive) in assay [4] and -0.614 (inactive) in assay [5].

Consider `COc1cc(NN2C(C(O)c3cc(OC)c(OC)c(OC)c3)C=CC3C(=O)N(c4ccccc4)C(=O)C32)cc(OC)c1OC` (stereo unspecified), for which the composite z-score in assay [1] is 0.692 (inactive); in the assay on XIP peptide (Xip251-270), 0.552. In addition, the z-score was -0.732 in assay [2], -4.86 (inactive) in assay [3], 1.06 (inactive) in assay [4] and 0.889 (inactive) in assay [5].

For the compound `COCCOC(=O)N1C(=O)[C@@]2(c3cc(C#CC4=CCCCC4)ccc31)[C@H](c1ccc(O)cc1)N1[C@H](c3ccccc3)[C@H](c3ccccc3)OC(=O)[C@H]1[C@@H]2C(=O)NC[C@H](O)c1ccccc1`, the composite z-score in assay [1] was 0.816 (inactive); in the assay with XIP peptide (Xip251-270), 0.75. In addition, the z-score in assay [2] was -1.69; in assay [3] it was 1.07 (inactive); in assay [4], -0.0889 (inactive); in assay [5], 0.129 (inactive).

Consider `COC(=O)[C@@]1(Cc2ccc(F)cc2)[C@H]2c3cc(C(=O)N(C)C)n(Cc4ccc(O)c(OC)c4)c3C[C@H]2CN1C(=O)c1ccccc1`, for which the results for the composite z-score (in assay [1]; in the assay with XIP peptide (Xip251-270)) were 0.0137 (inactive) and 0.744, respectively. The z-score was -1.76 in assay [2], -6.34 (inactive) in assay [3], -0.156 (inactive) in assay [4] and -0.131 (inactive) in assay [5].

On to `COc1ccc([Si](C)(C)[C@@H]2[C@@H](CCn3cc([C@H](O)c4ccccc4)nn3)O[C@]3(C(=O)N(Cc4cccc(N5C(=O)c6cccc7cccc5c67)c4)c4ccccc43)[C@H]2C)cc1`, for which the composite z-score in assay [1] is 0.368 (inactive); with XIP peptide (Xip251-270) it was 0.45. The z-score in assay [2] was -2.38; in assay [3], -1.19 (inactive); in assay [4], -0.779 (inactive); in assay [5] it was -1.33 (inactive).

As to `CN(C)C(=O)[C@]1(CCS(=O)(=O)c2ccccc2)N=C(c2ccc(OCCCO)cc2)O[C@@H]1c1ccccc1`, the composite z-score is 0.428 (inactive) in assay [1] and 0.701 in the assay on XIP peptide (Xip251-270). The z-score in assay [2] was -1.96; in assay [3] it was -5.77 (inactive); in assay [4], -0.161 (inactive); in assay [5] it was 0.0689 (inactive).

As to `CCCNC(=O)[C@@]1(Sc2ccc(C)cc2)CC(=O)N(C(C)C)[C@@H]1c1ccc(CO)cc1I`, the composite z-score in assay [1] is 1.51 (inactive); in the assay with XIP peptide (Xip251-270) it was -0.964. The z-score in assay [2] was -0.221; in assay [3], -3.48 (inactive); in assay [4], 0.366 (inactive); in assay [5], 0.197 (inactive).

Regarding `CC(C)[C@H]1NC(=O)[C@@]23C(=O)N[C@@H](Cc4ccccc4)C2[C@H](C)[C@@]2(C)O[C@H]2C3/C=C/C/C=C\CNC(=O)[C@H](Cc2ccccc2)NC1=O` (stereo partly specified), the composite z-score in assay [1] is 0.21 (inactive); with XIP peptide (Xip251-270), 0.763. Besides, the z-score in assay [2] was -2.45; in assay [3] it was -5.69 (inactive); in assay [4] it was 0.174 (inactive); in assay [5] it was 0.5 (inactive).

As to `CN1C(=O)C2C=CC(C(O)c3ccc(I)cc3)N(Nc3ccccc3)C2C1=O` (stereo unspecified), the composite z-score in assay [1] is 0.56 (inactive); in the assay with XIP peptide (Xip251-270), 0.755. Also, the z-score was -0.371 in assay [2], -4.54 (inactive) in assay [3], 0.178 (inactive) in assay [4] and 0.0306 (inactive) in assay [5].

On to `CN1C(=O)C2C=CC(C(O)c3ccc(F)cc3)N(NC(=O)OC(C)(C)C)C2C1=O` (stereo unspecified), for which the results for the composite z-score (in assay [1]; in the assay with XIP peptide (Xip251-270)) were -0.0758 (inactive) and 0.258, respectively. For the same compound, the z-score in assay [2] is -0.383; in assay [3] it was -2.11 (inactive); in assay [4], 0.058 (inactive); in assay [5], -0.173 (inactive).

On to `Cc1ccc(S[C@]2(C(=O)NCC(C)C)CC(=O)N(C3Cc4ccccc4C3)[C@@H]2c2ccc(CO)cc2I)cc1`, for which the composite z-score in assay [1] was -0.238 (inactive); in the assay with XIP peptide (Xip251-270) it was -0.658. Besides, the z-score was -0.233 in assay [2], -2.9 (inactive) in assay [3], 0.495 (inactive) in assay [4] and 0.307 (inactive) in assay [5].

Regarding `COCCOC(=O)N1C(=O)[C@@]2(c3ccccc31)[C@H](c1ccccc1OCCO)N1[C@H](c3ccccc3)[C@H](c3ccccc3)OC(=O)[C@H]1[C@@H]2C(=O)N1CCCCCCC1`, the results for the composite z-score (in assay [1]; in the assay with XIP peptide (Xip251-270)) were 1.55 (inactive) and 0.846, respectively. The z-score in assay [2] is -2.01; in assay [3], 2.31 (inactive); in assay [4] it was 0.203 (inactive); in assay [5], 0.424 (inactive).
